The nature of experiment [1]: qHTS assay to identify small molecule antagonists of the glucocorticoid receptor (GR) signaling pathway - cell viability counter screen (AID 720693). Also: nearly all actives have a fitted effect of over 55% in size.
A short description of experiment [2]: qHTS assay for identifying genotoxic compounds that show differential cytotoxicity against isogenic chicken DT40 cell lines with known DNA damage response pathways - wild type cell line (AID 743012). Also: nearly all actives have a fitted effect of over 60% in size. Also: potency is read from the fitted curve at half-maximal effect. In a few lines:
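Viability of DNA repair-proficient chicken DT40 cells was assessed by CellTiter-Glo luminescence following 40 h compound exposure at 37 C/5% CO2.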
(In general: qHTS replaces the single test concentration by a dilution series.)

Experiment [3] in a line: qHTS assay for identifying genotoxic compounds that show differential cytotoxicity against isogenic chicken DT40 cell lines with known DNA damage response pathways - Rev3 mutant cell line (AID 743014). Also: nearly all actives have a fitted effect of over 55% in size. Also: potency is read from the fitted curve at half-maximal effect.
Experiment [4] in a line: qHTS assay for identifying genotoxic compounds that show differential cytotoxicity against isogenic chicken DT40 cell lines with known DNA damage response pathways - Rad54/Ku70 mutant cell line (AID 743015). Also: nearly all actives have a fitted effect of over 60% in size. Also: potency is read from the fitted curve at half-maximal effect.
Experiment [5] in a line: qHTS assay to identify small molecule antagonists of the androgen receptor (AR) signaling pathway - cell viability counter screen (AID 743033; also: nearly all actives have a fitted effect of over 45% in size).
The target of experiment [6] is Androgen receptor (Homo sapiens) (UniProt P10275). Kind of experiment: qHTS assay to identify small molecule antagonists of the androgen receptor (AR) signaling pathway (AID 743035; active = well fitted inhibition curve with a large enough effect in the signal ratio in the repeat runs, not every such curve was filed as active; the % refers to the signal ratio). In a few lines:
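Reporter HEK293 cells were exposed to compounds and R1881 overnight (16 h, 37C); beta-lactamase activity was then quantified by FRET fluorescence.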

Experiment [7] shares this target. Kind of experiment: qHTS assay to identify small molecule agonists of the androgen receptor (AR) signaling pathway (AID 743036; active = well fitted activation curve with a large enough effect in the signal ratio in the repeat runs, with a control signal flat, not every such curve was filed as active; the % refers to the signal ratio). In a few lines:
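Following a 4 h settling period, AR-UAS-bla HEK293 cells were dosed with compounds for 16 h at 37C. A 2 h room-temperature incubation with LiveBLAzer B/G FRET substrate preceded the fluorescence measurement.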

Experiment [8] shares this target. Kind of experiment: qHTS assay to identify small molecule agonists of the androgen receptor (AR) signaling pathway using the MDA cell line (AID 743040; also: nearly all actives have a fitted effect of over 20% in size). In outline: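 Cell-based luciferase reporter: MDA-kb2, MMTV promoter (AR + GR response elements). 16 h compound exposure at 37C; ONE-Glo, 30 min RT, luminescence.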
Experiment [9] in a line: qHTS assay to identify small molecule antagonists of the androgen receptor (AR) signaling pathway using the MDA cell line - cell viability counter screen (AID 743041; also: nearly all actives have a fitted effect of over 45% in size). In a few lines: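 In this qHTS counter assay, fluorescence intensity after CellTiter-Fluor addition indicated viability of MDA-kb2 AR-luc cells given compounds and R1881 for 16 h at 37C.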
Experiment [10] addresses Androgen receptor (Homo sapiens) (UniProt P10275). Kind of experiment: qHTS assay to identify small molecule antagonists of the androgen receptor (AR) signaling pathway using the MDA cell line (AID 743042; also: nearly all actives have a fitted effect of over 55% in size). In outline: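 MDA-kb2 cells (human breast carcinoma, stably carrying an MMTV-luciferase reporter responsive to AR and GR) were plated at 3,000 cells/well and preincubated 5 hr at 37C, then given compound plus R1881 agonist for 16 h. ONE-Glo luminescence was read.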

Data on 25 molecules can be found in PubChem BioAssay (Tox21).

“And” between values parts separate entries of the source, which are not always exact repeats. Equal values may be shown once. Results filed as inconclusive are left out. Where a structure was tested more than once in an assay, its records may differ in their call. The source made the active and inactive calls. Unless noted, calls follow the shape of the dose curve; as a rule, active = well fitted curve in the direction sought with a large enough effect in the repeat runs; inconclusive = weak or mixed curves; inactive = no such curve, though single readings can be large; an effect the other way counts as inactive or inconclusive.

Chain of Androgen receptor (Homo sapiens) (P10275 whole entry, looked up): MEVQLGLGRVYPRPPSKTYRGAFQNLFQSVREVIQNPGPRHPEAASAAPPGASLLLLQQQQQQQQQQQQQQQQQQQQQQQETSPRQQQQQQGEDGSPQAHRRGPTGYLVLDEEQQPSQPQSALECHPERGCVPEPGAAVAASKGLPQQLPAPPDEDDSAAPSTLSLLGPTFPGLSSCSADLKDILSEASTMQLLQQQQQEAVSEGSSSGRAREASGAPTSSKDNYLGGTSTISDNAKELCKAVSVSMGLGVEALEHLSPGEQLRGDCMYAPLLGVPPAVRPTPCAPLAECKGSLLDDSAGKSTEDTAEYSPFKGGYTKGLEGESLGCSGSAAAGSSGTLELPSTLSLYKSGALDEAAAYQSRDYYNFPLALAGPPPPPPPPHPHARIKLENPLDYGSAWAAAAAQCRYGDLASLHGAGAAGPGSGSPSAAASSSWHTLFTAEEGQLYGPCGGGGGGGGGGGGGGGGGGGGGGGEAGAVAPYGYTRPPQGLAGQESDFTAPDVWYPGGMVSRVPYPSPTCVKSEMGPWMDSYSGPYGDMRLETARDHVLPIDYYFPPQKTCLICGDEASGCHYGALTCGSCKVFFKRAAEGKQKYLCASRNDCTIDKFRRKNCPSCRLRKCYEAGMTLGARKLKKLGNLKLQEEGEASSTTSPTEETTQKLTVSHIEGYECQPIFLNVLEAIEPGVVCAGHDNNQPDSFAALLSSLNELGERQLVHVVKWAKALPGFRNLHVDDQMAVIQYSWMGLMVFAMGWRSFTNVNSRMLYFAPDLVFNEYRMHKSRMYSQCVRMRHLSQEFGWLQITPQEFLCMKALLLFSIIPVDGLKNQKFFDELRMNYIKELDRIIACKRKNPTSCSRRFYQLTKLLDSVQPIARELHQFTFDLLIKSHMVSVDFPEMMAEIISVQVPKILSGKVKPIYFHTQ

`Clc1ccc(C(Cl)(Cl)Cl)cn1`: the Potency entry in experiment [1], in experiment [2], in [4], in experiment [5], in experiment [6] and in experiment [9] was “inactive” throughout. In addition, in experiment [10], the Potency result is “inactive”. Also, the Potency in experiment [3] was 61.1 µM (active). Further, the outcome in experiment [7] and in experiment [8] was inactive.
For `O=C/C=C/c1ccco1`, the Potency entry in [1], in experiment [2], in experiment [3], in experiment [4], in experiment [5] and in experiment [6] was “inactive” in each case. The Potency result in experiment [9] and in [10] was “inactive” in each case. Besides, the molecule was called inactive in [7] and in experiment [8].
In the case of `CCSC(=O)Cl`, the Potency entry in experiment [1], in experiment [2], in experiment [3], in experiment [4], in [5] and in experiment [6] was “inactive” each time. For the same molecule, the Potency entry in [9] and in experiment [10] was “inactive” in each case.
`COc1ccc(CN2CCNCC2)c(OC)c1OC`: the Potency result in [1], in experiment [2], in experiment [3], in experiment [4], in experiment [5] and in [9] was “inactive” each time.
In the case of `C=CC(=O)OCCN(C)C`, the Potency result in [1], in experiment [2], in experiment [3], in [4], in [5] and in experiment [9] was “inactive” throughout.
As for `C#CC(C)(C)O`, the Potency entry in experiment [1], in experiment [2], in [3], in [4], in [5] and in experiment [9] was “inactive” throughout.
`CC[C@H](N)c1ccccc1`: the Potency entry in experiment [1], in experiment [2], in experiment [3], in [4], in [5] and in [6] was “inactive” throughout. Besides, the Potency entry in [9] and in experiment [10] was “inactive” in each case. Further, the molecule was classed as inactive in experiment [7] and in experiment [8].
For the molecule `CCC1(c2ccccc2)CCC(=O)NC1=O` (stereo not drawn), the Potency result in experiment [1], in experiment [2], in experiment [3], in [4], in experiment [5] and in experiment [6] was “inactive” throughout. The Potency entry in experiment [9] and in experiment [10] was “inactive” throughout. In addition, the outcome in experiment [7] and in experiment [8] was inactive.
Regarding `CCC1(c2ccccc2)C(=O)N(COC)C(=O)N(COC)C1=O`, the Potency result in experiment [1], in experiment [2], in [3], in [4], in experiment [5] and in [6] was “inactive” throughout. In addition, the Potency entry in [9] and in experiment [10] was “inactive” each time. For the same molecule, the molecule was called inactive in experiment [7] and in experiment [8].
With `COc1ccc2c(C(=O)c3ccc(Cl)cc3)c(C)n(CC(=O)O)c2c1`, the Potency entry in experiment [1], in [2], in experiment [3], in experiment [4], in experiment [5] and in experiment [9] was “inactive” in each case.
For the molecule `CCOC(=O)CC(SP(=S)(OC)OC)C(=O)OCC` (stereo not drawn), the Potency entry in experiment [1], in experiment [2], in experiment [5], in [6], in [9] and in [10] was “inactive” throughout. Moreover, the Potency result was “inactive and 64.8 µM (active)” in experiment [3]; “inactive and 58.8 µM (active)” in [4]. Also, the molecule was called inactive in experiment [7] and in experiment [8].
For the molecule `COc1ccc(C=O)cc1O`, the Potency result in [1], in experiment [2], in experiment [3], in [4], in [5] and in experiment [9] was “inactive” throughout. Moreover, in [10], the Potency result was “inactive”. Further, the molecule was classed as inactive in experiment [8].
On to `C[C@H](N)C(=O)c1ccccc1`, for which the Potency entry in experiment [1], in experiment [2], in experiment [3], in experiment [4], in [5] and in [6] was “inactive” throughout. The Potency result in [9] and in experiment [10] was “inactive” each time. Further, the molecule was classed as inactive in experiment [7] and in [8].
For the molecule `COc1cccc([C@@]2(O)CCCC[C@@H]2CN(C)C)c1`, the Potency entry in experiment [1], in [2], in experiment [3], in experiment [4], in experiment [5] and in experiment [6] was “inactive” each time. Besides, the Potency entry in experiment [9] and in [10] was “inactive” in each case. Moreover, the result in [7] and in experiment [8] was inactive.
As to `CS(=O)(=O)Cl`, the Potency entry in [1], in experiment [2], in [3], in [4], in [5] and in experiment [9] was “inactive” in each case.
As to `CCN(CC)CCOC(=O)C(O)(c1ccccc1)c1ccccc1`, the Potency entry in experiment [1], in experiment [2], in experiment [3], in [4] and in [5] was “inactive” throughout.
As for `CCC(C)(C#N)N=NC(C)(C#N)CC` (stereo not drawn), the Potency result in experiment [1], in experiment [2], in experiment [3], in experiment [4], in experiment [5] and in experiment [6] was “inactive” in each case. Also, the Potency result in experiment [9] and in [10] was “inactive” in each case. In addition, the molecule was called inactive in [7] and in experiment [8].
Take `C=CCCC#N`: the Potency result in [1], in [2], in experiment [3], in experiment [4] and in experiment [5] was “inactive” each time.
Take `CC(C)C(C)(N)C#N` (stereo not drawn): the Potency result in experiment [1], in [2], in experiment [3], in experiment [4] and in experiment [5] was “inactive” each time.
For `C[N+]1(C)CCCCC1`, the Potency entry in experiment [1], in experiment [2], in experiment [3], in experiment [4], in experiment [5] and in experiment [6] was “inactive” in each case. In addition, the Potency entry in experiment [9] and in [10] was “inactive” each time. In addition, the result in [7] and in experiment [8] was inactive.
On to `O=C(NC(O)C(Cl)(Cl)Cl)NC(O)C(Cl)(Cl)Cl` (stereo not drawn), for which the Potency result in experiment [1], in experiment [2], in experiment [3], in experiment [4], in [5] and in experiment [9] was “inactive” each time.
For the molecule `O=[N+]([O-])c1cccc(CCl)c1`, the Potency entry in [1], in experiment [2], in [3], in [4], in experiment [5] and in [9] was “inactive” in each case.
Turning to `CCCCCCCCBr`, the Potency result in [1], in [2], in [3], in experiment [4], in experiment [5] and in [9] was “inactive” in each case.
With `CNC(=O)Oc1ccccc1C(C)C`, the Potency result in [1], in experiment [2], in experiment [3], in experiment [4], in experiment [5] and in experiment [6] was “inactive” throughout. Also, the Potency result in experiment [9] and in experiment [10] was “inactive” each time. In addition, the molecule was called inactive in experiment [7] and in [8].
Take `C[C@H](CN1CCOCC1)C(C(=O)N1CCCC1)(c1ccccc1)c1ccccc1`: the Potency entry in experiment [1], in experiment [5], in experiment [9] and in experiment [10] was “inactive” in each case. Also, the Potency in [2] is 33.2 µM (active); in experiment [3], 37.3 µM (active); in experiment [4] it was 59.1 µM (active). In addition, the molecule was classed as inactive in experiment [7] and in experiment [8].
